INS promoter inh – inhibitors of insulin promoter-driven GFP, primary screen, imaging, TRM-6 cells (human fetal islet line), eGFP reporter, cell count; inhibition, % at 2 µM; 0.9% of 130,000 active; AID 1273, 2008; reporter expression induced with tamoxifen;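 active = inhibition above the mean plus 3 SD, with well images judged a real hit on visual review, cut at about 60% in these data, passing the limit was not always enough; inconclusive = inhibition over the cutoff but images rejected on review; inactive = inhibition not above the cutoff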
Lmaj promast – Leishmania major promastigote growth inhibition, primary screen; Leishmania major promastigotes, resazurin fluorescence viability; inhibition, % at 10 µM; 9% of 200,000 active; in the data active = inhibition above about 50%;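 note: promastigotes grown with compound for 44 hours at 28 °C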
WT yeast gro inh – growth inhibition of WT strain, primary screen, mitochondrial fusion inhibitor project, WT and mutant strains, chemical genetic; mitochondrial fusion phenotypic screen; inhibition, % at 10 µM; 2.1% of 190,000 active; AID 1362, 2008; in the data active = inhibition above about 58%; tested in S. cerevisiae
ROMK primary – ROMK potassium channel modulators, primary screen, cell-based, thallium flux, MLSMR library. AID 1918, 2009. Tet-inducible ROMK, thallium flux fluorescence; actives lie on both sides. ATP-sensitive inward rectifier potassium channel 1 (Homo sapiens), P48048. 2% of 130,000 active. B-score at 10 µM;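 active = signal ratio slope over the read window, or its plate-corrected B-score, at least 3 SD from the plate mean, either direction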;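 note: B-score of the F/F0 ratio slope over 7 to 12 s after thallium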
Target sequence (P48048 whole entry, looked up): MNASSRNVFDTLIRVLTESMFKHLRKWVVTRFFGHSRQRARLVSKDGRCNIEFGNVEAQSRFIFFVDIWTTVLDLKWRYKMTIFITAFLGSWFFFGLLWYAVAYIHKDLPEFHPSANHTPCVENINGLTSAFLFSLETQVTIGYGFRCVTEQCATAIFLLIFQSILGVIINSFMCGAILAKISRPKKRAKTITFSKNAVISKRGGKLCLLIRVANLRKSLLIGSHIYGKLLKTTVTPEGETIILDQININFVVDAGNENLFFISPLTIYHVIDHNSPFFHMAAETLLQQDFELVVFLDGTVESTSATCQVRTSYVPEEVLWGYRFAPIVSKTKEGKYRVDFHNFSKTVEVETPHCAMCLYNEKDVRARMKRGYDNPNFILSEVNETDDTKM
Cl transport mod – KCC2 cotransporter modulators, thallium flux, primary screen, cell-based, HEK293 KCC2, FluoZin-2 fluorescence, MLSMR; Solute carrier family 12 member 5 (Homo sapiens), Q9H2X9; KCC2 cells, thallium flux FluoZin-2 fluorescence; B-score of Tl+ flux slope (higher = more flux/activation; lower = inhibition) at 10 µM; 2.2% of 190,000 active; AID 1456, 2008;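 active = thallium flux slope and its plate-corrected score both differing from the plate sample mean at a set confidence after two filtering rounds, in either direction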;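 note: slope of fluorescence scaled to starting intensity during 10 to 20 s after thallium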
Insulin prom up – insulin promoter activators in MIN6 cells, imaging, high-content screening, mouse beta cells. z-score at 5 µM. MIN6 insulin promoter-GFP reporter; stronger effect = higher value. AID 1625, 2009. 0.3% of 190,000 active;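 active = z-score above 3 at 5 µM with at least 500 cells counted in the well; inconclusive = wells under 500 cells, flagged as cytotoxic or low count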
Lmaj promast 1uM – Leishmania major promastigote growth inhibition, confirmation, 1 µM repeat of primary hits | inhibition, % at 1 µM | shares compounds with Lmaj promast | 13% of 1,100 active | L. major promastigote growth, resazurin fluorescence, 48 h;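 active = inhibition above about 50% in both repeat tests, limit read from the data; inconclusive = one repeat under the set limit, the other over it; inactive = both repeats under the set limit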
Numbers without * were called inactive; ? = inconclusive; . = not tested or not shown. Compounds with a hit are over-represented: about 12% of the library has one in this group of screens.

SMILES	INS promoter inh	Lmaj promast	WT yeast gro inh	ROMK primary	Cl transport mod	Insulin prom up	Lmaj promast 1uM
O=C(Cc1ccccc1)Nc1cc(C(=O)c2ccccc2)ccc1N1CCOCC1	0	97*	5	-0.13	.	-0.48	-4
Cc1ccc(NC(=O)c2cccs2)cc1	47	6	8	.	-0.034	.	.
CCOC(=O)c1cc2oc(C(c3nnnn3C3CCCCC3)N3CCOCC3)cc2[nH]1 (stereo not given)	-44	82*	6	0.44	.	.	3
COc1ccc(-c2csc(-c3cccs3)n2)c(OC)c1	.	6	64	1.1	0.3	-1.2	.
Cc1nn(-c2nc3ccccc3[nH]2)c(N)c1-c1ccc(Cl)cc1	49	65*	0	.	0.24	-0.52	74*
O=C(c1ccccc1)c1cnc(Nc2ccccc2Cl)s1	10	2	-2	.	-1.4	.	.
COc1ccccc1C(=O)N/C(=C/c1ccc(Br)cc1)C(=O)NCCO	-30	-6	-4	.	-1.1	0.71	.
O=C(N/N=C/c1ccco1)c1cccc([N+](=O)[O-])c1	.	-10	-18	0.41	0.58	-0.02	.
C/C(=N\NC(=O)c1ccc(NS(=O)(=O)c2cccs2)cc1)c1cccs1	.	-12	-8	-0.32	-0.044	-0.31	.
CN(C)c1cc(N/N=C/c2ccc(Cl)cc2)nc(N(C)C)n1	58	78*	71	-0.2	0.52	0.7	74*
COc1ccc(-c2nn(-c3ccccc3C)cc2CNCCc2cnc[nH]2)cc1F	.	96*	-11	-0.015	-0.19	.	-20
Oc1ccc(-c2nc3c4c(ncn3n2)-c2ccccc2CC42CCCC2)cc1	-19	87*	96*	-0.025	0.035	-0.5	7
O=C(Cn1c(=O)n2ncnc2c2c3c(sc21)CCCC3)c1ccccc1	-22	74*	-8	.	-0.4	-0.01	-10
Cc1cc(C)c2ccc3c(C)c(C)nc3c2[nH]1	.	56*	48	-0.37	0.096	-0.77	40
COc1ccc(Nc2nc3ccccc3s2)cc1	.	-5	4	0.00073	.	-0.13	.
CC(C)C[C@H](NC(=O)Nc1ccc(S(N)(=O)=O)cc1)C(=O)O	25	4	-1	.	1.1	0.56	.
O=C(CCc1nnc(C2CCCCC2)o1)NCc1ccc(F)c(F)c1	.	-6	12	-0.33	-0.091	0.88	.
NC(C(=O)O)C1CC(Cl)=NO1 (stereo not given)	-23	100*	-1	.	0.43	.	94*
OCCNc1nc(-c2ccccc2)nc2ccccc12	57	20	4	-0.53	-0.56	-0.69	.
Cc1oc2c(CN3CCCC3)c(O)ccc2c(=O)c1-c1ccc(Br)cc1	-15	99*	2	-0.4	.	-0.05	-5
CCc1ccc2oc(-c3ccc(OC)cc3)cc(=Nc3c(C)n(C)n(-c4ccccc4)c3=O)c2c1	6	90*	4	-0.16	-1.7	-1.3	1
CCC1(C)Cc2c(c(=O)n(-c3ccccc3)c3ncnc(N)c23)CO1 (stereo not given)	54	0	-12	0.86	-1.6	-0.22	.
CC(C)C(NC(=O)CC12CC3CC(CC(C3)C1)C2)C(=O)O (stereo not given)	.	-5	9	0.9	0.4	1.8	.
Cc1ccc(-c2cc(C(F)F)n3ncc(C(=O)N4CCCCC4c4cccnc4)c3n2)cc1 (stereo not given)	.	95*	47	-0.4	-2.6	-0.06	15
Cc1nn(-c2ccccc2)c2c1C(O)n1c(nc3ccccc31)S2 (stereo not given)	.	58*	-9	.	-0.45	0.09	-7
SMILES	INS promoter inh	Lmaj promast	WT yeast gro inh	ROMK primary	Cl transport mod	Insulin prom up	Lmaj promast 1uM
C(=C\c1ccccc1)/C=N/Nc1nc(N2CCOCC2)nc(N2CCOCC2)n1	.	0	4	-0.17	-0.72	-0.57	.
Cc1ccc(C)c(OCc2n[nH]c(=S)o2)c1	.	.	.	.	-0.53	-0.14	.
COc1cccc(C2C(C(=O)c3ccco3)=C(O)C(=O)N2CCN(C)C)c1OC (stereo not given)	14	62*	-39	1	-0.059	0.4	-8
c1ccc(CNC2=NCCC2)nc1	-52	-2	4	.	-0.086	-0.59	.
COc1cc(NC(=O)Cn2nnc(-c3ccncc3)n2)cc(OC)c1	-4	90*	-2	.	-1.2	-0.47	-10
CC(=O)NCCNc1ccc([N+](=O)[O-])cn1	24	62*	1	.	1.1	0.04	-16
CCN1CCN(c2cc(SC(C)C)nc(-c3ccc(OC)cc3)n2)CC1	.	100*	95	-0.075	.	-0.56	0
Cc1ccc(-c2cc(-c3ccc(F)cc3)c(C#N)c(N)n2)o1	-36	60*	0	-0.066	-0.58	-0.34	-15
Cc1cc(C)c(NC(=O)CSc2nc3[nH]ncc3c(=O)[nH]2)c(C)c1	.	-8	-16	-1	0.85	-0.23	.
CCC(=O)Nc1nc(C)c(-c2csc(Nc3ccccn3)n2)s1	53	62*	33	.	-0.27	-0.02	6
Cc1ccc(NC2(c3nnnn3-c3c(C)cccc3C)CCCCC2)cc1	-11	97*	82*	1	-0.04	-0.43	-3
C1=C(CCNCC2CCCCC2)CCCC1	-17	92*	-27	-2	-0.28	1.2	47
CCN(CC)C(=O)CSc1nc2ccccc2c(=O)n1CCC(=O)NCc1ccc(F)cc1	-114	-3	-22	.	.	-0.3	.
O=C(CCC1CCCCC1)Nc1ncn[nH]1	-40	-5	13	.	.	-0.01	.
COc1ccc(OC)c(C(c2nnnn2C2CCCC2)N2CCc3ccccc3C2)c1 (stereo not given)	.	88*	33	.	.	-1.2	4
CC1(C)CC2(CC(c3cccs3)c3cc(Cl)c(O)cc3O2)NC(=S)N1 (stereo not given)	.	92*	17	-0.5	-2.1	-0.09	-10
Cc1cc(C)c([C@@H]2C[C@H]3CN(C4CCCC4)C(=O)[C@]34CCCN24)c(-n2cccn2)c1	.	.	.	.	-1.5	1.1	.
COc1cc(/C=C(\NC(C)=O)C(=O)Nc2ccccc2C)ccc1OC(C)=O	.	0	0	.	0.76	-0.07	.
COc1ccc(C2C3C(=O)N(Cc4ccccc4)C(=O)C3ON2c2ccccc2)c(OC)c1OC (stereo not given)	.	74*	-4	-0.73	-0.42	-0.92	-10
Cc1ccccc1OCC(=O)NCCN1CCCC1	.	-2	9	0.81	0.46	0.2	.
O=C(COc1cccc(Cl)c1)NNC(=S)Nc1ccccc1	.	1	38	.	2.6	1.4	.
c1ccc(-c2nc3cc4ccccc4cc3[nH]2)nc1	66	100*	41	.	-1.6	-0.06	-5
Cc1nc2nc(C)c(CCC(=O)NC(C)c3ccc4c(c3)OCCO4)c(C)n2n1 (stereo not given)	26	-3	21	.	0.31	0.13	.
Cn1c(SC2=CS(=O)(=O)c3ccccc32)nc2ccccc21	-19	99*	-19	.	0.75	-0.11	15

Bioassay records deposited in PubChem by several laboratories.
